Results as given in paper PMC5700166.

Biological target: GST-Hu-p50 (Homo sapiens, UniProt P19838 7-356)
Assay: protein-binding microarray (PBM); PBM: ~300 nM protein, 6 mM HEPES pH 7.8, 80 mM KCl, 0.5 mM EDTA, 0.5 mM EGTA, 6% glycerol, 35 ng/ul poly-dIdC, 1% milk, 1 h, room temperature; Ap Aiptasia and Nv Nematostella (sea anemones) / Co Capsaspora / Aq Amphimedon (sponge) / Dm Drosophila / Hu human; RHD is the Rel homology domain; high values mean tight binding
Settings: dsDNA, one strand shown

Sequence of GST-Hu-p50 (P19838 7-356): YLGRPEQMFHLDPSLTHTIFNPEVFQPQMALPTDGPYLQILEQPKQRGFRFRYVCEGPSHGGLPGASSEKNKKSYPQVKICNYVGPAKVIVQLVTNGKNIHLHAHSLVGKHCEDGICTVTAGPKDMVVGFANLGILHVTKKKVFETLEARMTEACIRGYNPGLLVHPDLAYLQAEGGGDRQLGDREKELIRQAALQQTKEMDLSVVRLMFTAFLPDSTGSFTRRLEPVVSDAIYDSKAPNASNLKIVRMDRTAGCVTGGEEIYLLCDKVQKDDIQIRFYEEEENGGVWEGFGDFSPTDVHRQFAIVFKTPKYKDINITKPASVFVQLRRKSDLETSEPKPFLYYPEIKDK

With “CCGATTAACATCAATAAAATTCCTGATGTTAATCGGGTCTTGATTCGCTTGACGCTGCTG” as the sequence, how does the binding signal read?
Its binding signal is 1.02 z-score.

How did the binding signal turn out when “CCGATTAACATCAAAAAATTCCTTGATGTTAATCGGGTCTTGATTCGCTTGACGCTGCTG” was run?
The binding signal was 1.55 z-score.

“CCGATTAACATCAATTTCCCGTATGATGTTAATCGGGTCTTGATTCGCTTGACGCTGCTG” was tested. Which binding signal did it give?
Its binding signal is 2.68 z-score.

For “CCGATTAACATCAGGGGAACTAATGATGTTAATCGGGTCTTGATTCGCTTGACGCTGCTG”, which binding signal is on record?
The binding signal was 4.28 z-score.

For “CCGATTAACATCAAATTTCCAGGTGATGTTAATCGGGTCTTGATTCGCTTGACGCTGCTG”, which binding signal is on record?
The binding signal was 1.2 z-score.

With “CCGATTAACATCAATTTAGACGGTGATGTTAATCGGGTCTTGATTCGCTTGACGCTGCTG” as the sequence, how does the binding signal read?
Its binding signal is 1.58 z-score.

How did the binding signal turn out when “CCGATTAACATCAATTGGGAAATTGATGTTAATCGGGTCTTGATTCGCTTGACGCTGCTG” was run?
The binding signal was 2.69 z-score.

With “CCGATTAACATCAGGAATTGCCCTGATGTTAATCGGGTCTTGATTCGCTTGACGCTGCTG” as the sequence, how does the binding signal read?
Its binding signal is 1.09 z-score.

Which binding signal does the source give for “CCGATTAACATCAGGGCAAAAAATGATGTTAATCGGGTCTTGATTCGCTTGACGCTGCTG” here?
The binding signal was 1.45 z-score.

For “CCGATTAACATCAGGAAAGTCCATGATGTTAATCGGGTCTTGATTCGCTTGACGCTGCTG”, which binding signal is on record?
The binding signal was 1.14 z-score.

For “CCGATTAACATCAGAGTTTTCCCTGATGTTAATCGGGTCTTGATTCGCTTGACGCTGCTG”, which binding signal is on record?
Its binding signal is 3.99 z-score.

“CCGATTAACATCACCCGAGTGCGTGATGTTAATCGGGTCTTGATTCGCTTGACGCTGCTG” was tested. Which binding signal did it give?
Its binding signal is 1.1 z-score.

For “CCGATTAACATCAATAGTTCCCCTGATGTTAATCGGGTCTTGATTCGCTTGACGCTGCTG”, which binding signal is on record?
The binding signal was 5.26 z-score.

With “CCGATTAACATCAACATTTTCCCTGATGTTAATCGGGTCTTGATTCGCTTGACGCTGCTG” as the sequence, how does the binding signal read?
The binding signal was 4.21 z-score.

“CCGATTAACATCACCCATTCCCCTGATGTTAATCGGGTCTTGATTCGCTTGACGCTGCTG” was tested. Which binding signal did it give?
The binding signal was 5.05 z-score.

Which binding signal does the source give for “CCGATTAACATCAAATTCTCCCCTGATGTTAATCGGGTCTTGATTCGCTTGACGCTGCTG” here?
Its binding signal is 5.07 z-score.

For “CCGATTAACATCACCGGAATTTCTGATGTTAATCGGGTCTTGATTCGCTTGACGCTGCTG”, which binding signal is on record?
Its binding signal is 2.22 z-score.

“CCGATTAACATCACCAAATTTCCTGATGTTAATCGGGTCTTGATTCGCTTGACGCTGCTG” was tested. Which binding signal did it give?
The binding signal was 1.31 z-score.

With “CCGATTAACATCAAAAATTTCCGTGATGTTAATCGGGTCTTGATTCGCTTGACGCTGCTG” as the sequence, how does the binding signal read?
Its binding signal is 1.34 z-score.

Which binding signal does the source give for “CCGATTAACATCACCCCAACCCCTGATGTTAATCGGGTCTTGATTCGCTTGACGCTGCTG” here?
The binding signal was 1.66 z-score.

For “CCGATTAACATCATACAAGGGAGTGATGTTAATCGGGTCTTGATTCGCTTGACGCTGCTG”, which binding signal is on record?
The binding signal was 1.09 z-score.

“CCGATTAACATCAATGGAATTCCTGATGTTAATCGGGTCTTGATTCGCTTGACGCTGCTG” was tested. Which binding signal did it give?
The binding signal was 1.48 z-score.

For “CCGATTAACATCAGGATATACCCTGATGTTAATCGGGTCTTGATTCGCTTGACGCTGCTG”, which binding signal is on record?
The binding signal was 1.53 z-score.

Which binding signal does the source give for “CCGATTAACATCAACGGTGGAAATGATGTTAATCGGGTCTTGATTCGCTTGACGCTGCTG” here?
The binding signal was 1.15 z-score.

With “CCGATTAACATCAGGAAGTTACCTGATGTTAATCGGGTCTTGATTCGCTTGACGCTGCTG” as the sequence, how does the binding signal read?
The binding signal was 1.42 z-score.

For “CCGATTAACATCACGGGGTTGCCTGATGTTAATCGGGTCTTGATTCGCTTGACGCTGCTG”, which binding signal is on record?
The binding signal was 1.21 z-score.

For “CCGATTAACATCAGGGAAAAACCTGATGTTAATCGGGTCTTGATTCGCTTGACGCTGCTG”, which binding signal is on record?
The binding signal was 4.95 z-score.

For “CCGATTAACATCAGAAATCCCAATGATGTTAATCGGGTCTTGATTCGCTTGACGCTGCTG”, which binding signal is on record?
Its binding signal is 2.35 z-score.

Which binding signal does the source give for “CCGATTAACATCACAGGAATTTCTGATGTTAATCGGGTCTTGATTCGCTTGACGCTGCTG” here?
Its binding signal is 1.08 z-score.

For “CCGATTAACATCATTAATGACGGTGATGTTAATCGGGTCTTGATTCGCTTGACGCTGCTG”, which binding signal is on record?
Its binding signal is 1.09 z-score.

Which binding signal does the source give for “CCGATTAACATCAAATAATTCCCTGATGTTAATCGGGTCTTGATTCGCTTGACGCTGCTG” here?
Its binding signal is 5.03 z-score.

How did the binding signal turn out when “CCGATTAACATCAGGGGAAGCACTGATGTTAATCGGGTCTTGATTCGCTTGACGCTGCTG” was run?
The binding signal was 5.16 z-score.

Which binding signal does the source give for “CCGATTAACATCACATTTCCCCATGATGTTAATCGGGTCTTGATTCGCTTGACGCTGCTG” here?
The binding signal was 5.25 z-score.

Which binding signal does the source give for “CCGATTAACATCAATAAATTCCCTGATGTTAATCGGGTCTTGATTCGCTTGACGCTGCTG” here?
Its binding signal is 5.11 z-score.

With “CCGATTAACATCAGGAAACACCCTGATGTTAATCGGGTCTTGATTCGCTTGACGCTGCTG” as the sequence, how does the binding signal read?
Its binding signal is 3.48 z-score.

Which binding signal does the source give for “CCGATTAACATCATTAGGGAAAATGATGTTAATCGGGTCTTGATTCGCTTGACGCTGCTG” here?
The binding signal was 4.64 z-score.

For “CCGATTAACATCACCTTCTTTACTGATGTTAATCGGGTCTTGATTCGCTTGACGCTGCTG”, which binding signal is on record?
Its binding signal is 1.59 z-score.

How did the binding signal turn out when “CCGATTAACATCAGGGATTCCACTGATGTTAATCGGGTCTTGATTCGCTTGACGCTGCTG” was run?
The binding signal was 1.75 z-score.

How did the binding signal turn out when “CCGATTAACATCAGGGAAAATCATGATGTTAATCGGGTCTTGATTCGCTTGACGCTGCTG” was run?
Its binding signal is 3.98 z-score.

For “CCGATTAACATCAGGTAACCCCATGATGTTAATCGGGTCTTGATTCGCTTGACGCTGCTG”, which binding signal is on record?
The binding signal was 1.35 z-score.
